NPC1 promoter act – qHTS Assay for NPC1 Promoter Activators; Huh7 NPC1 promoter luciferase reporter, 24 h; Potency, µM (titrated, usually from 9.22 µM), actives largely listed as activators; hit rate 2.4% among 320,000; note: nearly all actives have a fitted effect of over 60% in size
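Luciferase expression driven by the NPC1 promoter was measured in stably transfected Huh7 cells after a 24 h compound incubation, using a luciferase reagent and a luminescence read.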
Rab9 prom act – qHTS Assay for Rab9 Promoter Activators | Huh7 Rab9 promoter-luciferase reporter, luminescence, 24 h | Potency, µM (titrated, usually from 9.22 µM), most hits filed as activators | hit rate 2.8% among 320,000; note: nearly all actives have a fitted effect of over 60% in size
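Huh7 cells stably carrying Rab9 promoter–luciferase reporter, plated 1500 cells/well, compound added after 2 h and incubated 24 h at 37 °C; luciferase luminescence then read after 10 min with detection reagent.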
SMN2 splice up – qHTS Assay for Enhancers of SMN2 Splice Variant Expression; HEK293 SMN2-luciferase splicing reporter, luminescence, 30-36 h; Potency, µM (series often up to 46.1 µM), hits mostly activators; hit rate 2.8% among 210,000; note: nearly all actives have a fitted effect of over 55% in size
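HEK293 cells carry an SMN2 minigene-luciferase reporter in which exon 7 inclusion puts luciferase in frame. Cells were seeded at 2000 cells/well, attached for 10-12 hours, then exposed to compounds for 30-36 hours at 37C before ONE-Glo luminescence.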
ELG1 repair inh – qHTS screen for small molecules that inhibit ELG1-dependent DNA repair in human embryonic kidney (HEK293T) cells expressing luciferase-tagged ELG1; Potency, µM (series often up to 46.1 µM), actives largely listed as inhibitors; HEK293T ELG1-luciferase reporter, luminescence, 16 h; DNA damage induced by 5-fluorouridine; hit rate 2.3% among 330,000; note: nearly all actives have a fitted effect of over 55% in size
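Reporter activity after DNA damage by 5-fluorouridine is monitored. Compound-treated cells incubate 16 hr at 37 °C, then ONE-Glo is added for 30 min before luminescence reading.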
FLuc counter – qHTS profiling assay for firefly luciferase inhibitor/activator using purifed enzyme and Km concentrations of substrates (counterscreen for miR-21 project). purified FLuc, Km substrates, luminescence inhibition. Potency, µM (series often up to 57.5 µM), hits mostly inhibitors. Luciferin 4-monooxygenase (Photinus pyralis), P08659. AID 588342, 2011. hit rate 6.9% among 360,000; note: nearly all actives have a fitted effect of over 55% in size
Target sequence (P08659 whole entry, looked up): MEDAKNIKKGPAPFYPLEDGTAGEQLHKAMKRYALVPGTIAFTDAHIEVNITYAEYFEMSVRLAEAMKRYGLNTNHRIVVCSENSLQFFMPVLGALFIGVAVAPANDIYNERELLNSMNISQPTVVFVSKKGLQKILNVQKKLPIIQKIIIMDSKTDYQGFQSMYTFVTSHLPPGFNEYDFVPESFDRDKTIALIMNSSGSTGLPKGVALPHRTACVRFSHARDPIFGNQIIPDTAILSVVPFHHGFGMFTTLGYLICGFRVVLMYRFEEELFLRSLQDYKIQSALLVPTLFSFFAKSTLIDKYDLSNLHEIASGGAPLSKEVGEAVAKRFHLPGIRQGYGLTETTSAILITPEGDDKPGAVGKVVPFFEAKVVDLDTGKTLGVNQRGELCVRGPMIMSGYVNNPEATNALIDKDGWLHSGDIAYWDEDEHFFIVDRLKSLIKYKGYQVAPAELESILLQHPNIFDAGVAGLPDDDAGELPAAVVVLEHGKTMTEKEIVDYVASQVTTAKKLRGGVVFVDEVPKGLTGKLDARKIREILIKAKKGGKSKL
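Biochemical qHTS of compounds, final roughly 60 µM downward over six points, against 10 nM purified firefly luciferase using Km concentrations of substrates (10 uM D-luciferin, 10 uM ATP) in Tris acetate pH 7.5 buffer; luminescence output.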
ELG1 genotox – qHTS screen for small molecules that induce genotoxicity in human embryonic kidney (HEK293T) cells expressing luciferase-tagged ELG1. Potency, µM (top dose mostly 46 µM), most hits filed as activators. hit rate 1.3% among 330,000. HEK293T ELG1-luciferase reporter, luminescence, 16 h; note: nearly all actives have a fitted effect of over 60% in size
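16 hr compound incubation (37 °C, 5% CO2) of HEK293T cells carrying luciferase-tagged ELG1; luciferase then measured by ONE-Glo luminescence after 30 min at RT.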
ELG1 FLuc counter – qHTS screen for small molecules that inhibit ELG1-dependent DNA repair: Hit Confirmation in Cell-Based Luciferin Assay; shares compounds with ELG1 repair inh; cell-free firefly luciferase luminescence counter-screen, ViewLux; Potency, µM (series often up to 46.1 µM), hits mostly inhibitors; hit rate 3% among 350; AID 624247, 2012
ELG1-Luc inh – HTS assay for small molecules that inhibit ELG1-dependent DNA repair in human embryonic kidney (HEK293T) cells expressing luciferase-tagged ELG1: Hit Confirmation | HEK293T ELG1-luciferase levels, luminescence; cells co-treated with 5-fluorouridine | AID 624248, 2012 | shares compounds with ELG1 repair inh | hit rate 68% among 670 | Potency, µM (doses to about 46.1 µM), usual class: inhibitors; note: nearly all actives have a fitted effect of over 55% in size
ELG1 MMS Luc – MMS-stimulated human ELG1 repair inhibition, confirmed. shares compounds with ELG1 repair inh. HEK293T luciferase-tagged ELG1 level, MMS stimulated. Potency, µM (doses to about 46.1 µM), actives largely listed as inhibitors. hit rate 53% among 670. AID 624249; note: nearly all actives have a fitted effect of over 60% in size
ELG1 5-FU – qHTS screen for small molecules that inhibit ELG1-dependent DNA repair: Hit Confirmation with 5FU Viability; shares compounds with ELG1 repair inh; Potency, µM (highest dose often 46.1 µM), usual class: cytotoxic; cell viability with 5-FU, ELG1-dependent repair; 670 tested, under 10 active; AID 624250, 2012;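 note: ELG1-luc HEK293T cells cotreated with 5-fluorouridine at 10 µM final; viability measured 16 h after compound addition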
ELG1 MMS viab – qHTS screen for small molecules that inhibit ELG1-dependent DNA repair: Hit Confirmation with MMS Viability; shares compounds with ELG1 repair inh; Cell viability with MMS, ELG1-dependent DNA repair; Potency, µM (titrated, usually from 46.1 µM), hits mostly cytotoxic; hit rate 33% among 670;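 note: ELG1-luc HEK293T cells co-treated with 10 µM MMS; viability read 16 h after compound addition; nearly all actives have a fitted effect of over 60% in size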
Cell viab unstim – qHTS screen for small molecules that inhibit ELG1-dependent DNA repair: Hit Confirmation with Unstimulated Viability Assay; Potency, µM (series often up to 45.9 µM), actives largely listed as cytotoxic; shares compounds with ELG1 repair inh; cell viability counter-screen, unstimulated, luminescence; hit rate 8% among 900;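 note: compound exposure lasted 16 hours before reading; nearly all actives have a fitted effect of over 55% in size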
FLuc enzyme – qHTS screen for small molecules that inhibit ELG1-dependent DNA repair: Hit Confirmation in Biochemical Luciferin Assay; shares compounds with ELG1 repair inh; AID 624253, 2012; purified firefly luciferase, luminescence counter-screen; Potency, µM (doses to about 57.5 µM), hits mostly inhibitors; hit rate 10% among 350
Each line names hits and unclear results; the compound was inactive in the other large screens (follow-up assays come after a bar, where shown). In the library only some 9.3% were active in any assay of this set; here they are far more common. Calls come from the whole dose curve; as a rule, active = well fitted curve in the direction sought with a large enough effect; inconclusive = small, poorly fitted or top-dose-only effect, or another doubt; inactive = no such curve, though single readings can be large; an effect the other way counts as inactive or inconclusive.

CC(=O)Nc1ccc2c(c1)nc1n2CCSC1	ELG1 repair inh inconclusive
CC(C)(C)NCc1cccn1-c1sc2c(c1C#N)CCCC2	none
COc1cc(/C=C(\C#N)C(=O)Nc2cccc(C(=O)O)c2)ccc1OCc1ccc(Cl)cc1	ELG1 repair inh inconclusive, FLuc counter inconclusive, ELG1 genotox inconclusive (no result: SMN2 splice up) | ELG1 FLuc counter inactive | Cell viab unstim inactive | FLuc enzyme 16µM
O=C(Nc1cccnc1)c1cccc(NC(=O)c2ccco2)c1	FLuc counter inconclusive
Cc1cc(NC(=S)N(Cc2cccc(Br)c2)CC2CCC(C(=O)O)CC2)ccc1Cl (stereo unspecified)	FLuc counter inconclusive (no result: SMN2 splice up)
COc1cc(C(=O)OC2CSCC2NC(=O)c2ccccc2)cc(OC)c1OC (stereo unspecified)	ELG1 repair inh 4.11µM (no result: SMN2 splice up) | ELG1-Luc inh 9.96µM | ELG1 MMS Luc inactive | ELG1 5-FU inconclusive | ELG1 MMS viab inconclusive | Cell viab unstim inconclusive
CCOC(=O)c1cc2c(ccn2C)n1CC(=O)N1CCC(Cc2ccccc2)CC1	ELG1 repair inh inconclusive
CC(SCc1ccccc1)C(=O)Nc1ccc2c(c1)OCO2 (stereo unspecified)	Rab9 prom act inconclusive, ELG1 repair inh inconclusive, FLuc counter inconclusive
COC(=O)c1ccc(NC(=O)c2ccc(N(C)S(C)(=O)=O)cc2)cc1	ELG1 repair inh 3.66µM (no result: SMN2 splice up) | ELG1-Luc inh inactive | ELG1 MMS Luc 4.99µM | ELG1 5-FU inactive | ELG1 MMS viab 4.99µM | Cell viab unstim inconclusive
Cc1ccc2c(c1)S/C(=C/c1ccc[n+](CCO)c1)N2C	ELG1 repair inh 2.9µM | ELG1-Luc inh inactive | ELG1 MMS Luc 8.9µM | ELG1 5-FU inactive | ELG1 MMS viab 8.9µM | Cell viab unstim inconclusive

Source: PubChem BioAssay (National Center for Advancing Translational Sciences (NCATS))
